Results: PubChem BioAssay (NCI)
This is part of a sample that, as a whole, favours compounds with a hit. Of some 79,000 tested, about 15% had one in any assay. Activity calls are given as the source filed them. Cut-off read from the data, not from the text of the source: active = growth inhibition above about 70%; inactive = the rest.

Legend:
[1] = NCI Yeast Anticancer Drug Screen. Data for the rad50 strain (AID 155);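 note: 0% = growth of vehicle-only cultures of the same strain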; conditions: S. cerevisiae rad50 strain growth inhibition; at 50.0 µM; active compounds read high
How it was run: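 A DNA repair-deficient yeast mutant serves as the test organism; compound-induced growth inhibition is calculated against vehicle-treated cells.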

[2] = NCI Yeast Anticancer Drug Screen. Data for the mec2-1 strain (AID 157); conditions: S. cerevisiae mec2-1 strain, at 50.0 µM, active compounds read high
How it was run: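 Vehicle-treated cultures served as reference for growth inhibition of compound-exposed mec2-1 yeast.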

[3] = NCI Yeast Anticancer Drug Screen. Data for the sgs1 mgt1 strain (AID 161);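 note: 0% = growth of cultures given vehicle only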; conditions: S. cerevisiae sgs1 mgt1 strain, at 50.0 µM, active compounds read high
How it was run: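 Genetically altered yeast, compound exposure, growth inhibition relative to vehicle.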

[4] = NCI Yeast Anticancer Drug Screen. Data for the cln2 rad14 strain (AID 165);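 note: 0% = growth equal to vehicle treated cultures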; conditions: S. cerevisiae cln2 rad14 strain, at 50.0 µM, active compounds read high
How it was run: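 Each compound was tested on cln2 rad14 yeast. Inhibition of growth was calculated against vehicle-exposed controls.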

[5] = NCI Yeast Anticancer Drug Screen. Data for the bub3 strain (AID 167); conditions: S. cerevisiae bub3 mutant strain, at 50.0 µM, active compounds read high
How it was run: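 Inhibition values come from growth of compound-treated mutant yeast normalised to vehicle-treated controls.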

[6] = NCI Yeast Anticancer Drug Screen. Data for the mlh1 rad18 strain (AID 175); conditions: S. cerevisiae mlh1 rad18 strain growth inhibition; at 50.0 µM; active compounds read high
How it was run: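 Vehicle-treated cultures served as the reference for growth inhibition in a yeast strain carrying DNA damage repair alterations exposed to each compound.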

Row | Compound | growth inhibition [1] | growth inhibition [2] | growth inhibition [3] | growth inhibition [4] | growth inhibition [5] | growth inhibition [6]
1 | CC(C)(C)C(=O)OCC1C(=O)OCC1C(=O)N1Cc2cc3ccccc3nc2C1 (centres undefined) | -7.7% (inactive) | -19.9% (inactive) | 1.55% (inactive) | -13% (inactive) | -8.2% (inactive) | -16.2% (inactive)
2 | O=C1/C(=C/c2ccccc2)CN(C(=O)OCC(Cl)(Cl)Cl)C/C1=C\c1ccccc1 | 2.6% (inactive) | 7.3% (inactive) | -31.4% (inactive) | 4.9% (inactive) | -11% (inactive) | -57.7% (inactive)
3 | CC(=O)OCCc1cccc(C)c1 | 3.9% (inactive) | -17.9% (inactive) | -4.8% (inactive) | -30.4% (inactive) | -10.7% (inactive) | 7.3% (inactive)
4 | CC(=O)Nc1ccc2c(=O)cc[nH]c2n1 | 13.7% (inactive) | 2.9% (inactive) | 2.4% (inactive) | 1.9% (inactive) | -2.95% (inactive) | 31.2% (inactive)
5 | NC(CCCC(N)C(=O)c1ccccc1)C(=O)c1ccccc1 (centres undefined) | -13.7% (inactive) | 2.35% (inactive) | -1.5% (inactive) | -15.5% (inactive) | -11.3% (inactive) | 3.35% (inactive)
6 | CC(C(=O)n1c2ccccc2c2ccccc21)N(c1ccccc1)c1ccccc1 (centres undefined) | -16.8% (inactive) | -15.1% (inactive) | -30.2% (inactive) | 9.15% (inactive) | -29.4% (inactive) | -19.6% (inactive)
7 | NCCCCCCN1CCN(c2cccc(Cl)c2)CC1 | 14.2% (inactive) | 21.9% (inactive) | 14.8% (inactive) | 7.55% (inactive) | 13.8% (inactive) | -13.4% (inactive)
8 | Cc1ncc(C(N)=O)c(N)n1 | 21% (inactive) | -2.05% (inactive) | -11.6% (inactive) | -42% (inactive) | -13.6% (inactive) | 8.3% (inactive)
9 | CC(=O)OCC1OC(n2cnc3c(=S)nc[nH]c32)C(OC(C)=O)C1N(C)C(C)=S (centres undefined) | 38.5% (inactive) | -4% (inactive) | 37.6% (inactive) | 9.85% (inactive) | 1.25% (inactive) | 12.6% (inactive)
10 | CC(C)CC1=C(C(=O)c2ccoc2)CC(C)C1 (centres undefined) | 6.55% (inactive) | -7.6% (inactive) | -18.9% (inactive) | 12.1% (inactive) | 25.9% (inactive) | -7.1% (inactive)
11 | NCCn1ccnc1 | 13.3% (inactive) | 1.7% (inactive) | -1.75% (inactive) | -19.8% (inactive) | -3.15% (inactive) | 1.4% (inactive)
12 | CCCn1c(C)nc2cc(C(F)(F)F)cc(N)c21 | 14.3% (inactive) | 11.4% (inactive) | 1.55% (inactive) | -35.4% (inactive) | 17.9% (inactive) | 5.5% (inactive)
13 | OC(Cc1ccccc1)c1ccccc1 (centres undefined) | -21.9% (inactive) | -19.8% (inactive) | -24.8% (inactive) | 16.2% (inactive) | -5.15% (inactive) | 1.5% (inactive)
14 | CCC(CC)=NNc1ccc([N+](=O)[O-])cc1[N+](=O)[O-] | -2.45% (inactive) | -11.4% (inactive) | -13.6% (inactive) | -51.1% (inactive) | 0.75% (inactive) | -9.85% (inactive)
15 | CCOC(=O)C1CC(=O)C=C2CCCCC21 (centres undefined) | -4.05% (inactive) | -27.7% (inactive) | -7.55% (inactive) | 5.35% (inactive) | -30.1% (inactive) | 13.4% (inactive)
16 | O=C(N/N=C\c1c[nH]c2ccccc12)N/N=C/c1c[nH]c2ccccc12 | -4.05% (inactive) | -21.4% (inactive) | -7.25% (inactive) | -11.2% (inactive) | -3.45% (inactive) | -37.9% (inactive)
17 | c1ccc(Cn2c(-c3ccccc3)c[n+]3ccccc23)cc1 | -11.4% (inactive) | -10.1% (inactive) | 5.35% (inactive) | -49.4% (inactive) | 10.3% (inactive) | -6.4% (inactive)
18 | CC1=NN(C(=O)CC(=O)Nc2cccc(C)c2)C(=O)C1N=Nc1ccc(C(=O)O)cc1 (centres undefined) | -33.9% (inactive) | 5.95% (inactive) | 12.6% (inactive) | -11.7% (inactive) | -2.7% (inactive) | 25.9% (inactive)
19 | CCOC(=O)C(Cc1ccc(O)cc1)NC(=O)c1cc2c(cn1)[nH]c1ccccc12 (centres undefined) | 11% (inactive) | 16.2% (inactive) | 7.45% (inactive) | -19.8% (inactive) | -1% (inactive) | 4.65% (inactive)
20 | CCCOC(=O)CCCCC(=O)OCCC | 11.6% (inactive) | 17.9% (inactive) | -8.65% (inactive) | -4% (inactive) | 0.85% (inactive) | 11.9% (inactive)

Row | Compound | growth inhibition [1] | growth inhibition [2] | growth inhibition [3] | growth inhibition [4] | growth inhibition [5] | growth inhibition [6]
21 | CCN(CC)CC1CO1 (centres undefined) | -8.15% (inactive) | -12.1% (inactive) | 3.35% (inactive) | -3.5% (inactive) | -11.7% (inactive) | 9.2% (inactive)
22 | CCc1cc(-c2cc(CC)on2)no1 | -3.3% (inactive) | -14.9% (inactive) | -12.4% (inactive) | -1.15% (inactive) | -19.2% (inactive) | 1.4% (inactive)
23 | O=C(c1ccc(Cl)cc1)c1onc(-c2ccccc2)c1-c1ccccc1 | -13.6% (inactive) | 0% (inactive) | -0.3% (inactive) | -43.9% (inactive) | -9.2% (inactive) | -3.05% (inactive)
24 | COC1(C2COc3cc(OCc4ccccc4)ccc3C2=O)C=C2OCOC2=CC1=O (centres undefined) | -16.6% (inactive) | -18% (inactive) | -6.6% (inactive) | -33% (inactive) | 9.45% (inactive) | -4.75% (inactive)
25 | Cc1cc(OCCOc2ccc(N)cc2)ccc1N1C(N)=NC(N)=NC1(C)C | -1.5% (inactive) | 12.7% (inactive) | 6.65% (inactive) | 83.2% (active) | 1.45% (inactive) | -3% (inactive)
26 | CC[CH2][Sn]([CH2]CC)([O]C(=O)Cc1ccc(F)cc1)[O][Sn]([CH2]CC)([CH2]CC)[O]C(=O)Cc1ccc(F)cc1 | 90.2% (active) | 89.4% (active) | 87.8% (active) | 82.8% (active) | 89.1% (active) | 83.6% (active)
27 | NC(=O)CCC1CCCCN1 (centres undefined) | 27.2% (inactive) | 18.8% (inactive) | 6.5% (inactive) | 5.7% (inactive) | 1.85% (inactive) | 2.2% (inactive)
28 | Cc1cccc(F)c1C | 24.9% (inactive) | -14.5% (inactive) | 4.9% (inactive) | 6.1% (inactive) | 3.2% (inactive) | 7.25% (inactive)
29 | CN(N=O)C(=O)NCCc1ccccc1 | 13.6% (inactive) | -11.9% (inactive) | 11.6% (inactive) | -36.6% (inactive) | -5.2% (inactive) | 16.2% (inactive)
30 | O=C1OC(c2ccc(Cl)c3ccccc23)c2ccccc21 (centres undefined) | 58.6% (inactive) | 19.2% (inactive) | 34.4% (inactive) | 28.6% (inactive) | 12.8% (inactive) | 43.3% (inactive)
31 | Cc1nc(N(C)C)oc(=O)c1Cc1ccccc1 | -0.9% (inactive) | 18.6% (inactive) | 17.4% (inactive) | -8.8% (inactive) | 20.6% (inactive) | 6.2% (inactive)
32 | CCCCCCCC(=O)NN | -20.9% (inactive) | -27.6% (inactive) | -12.9% (inactive) | -4.7% (inactive) | -11.9% (inactive) | 10.3% (inactive)
33 | COc1ccc(Nc2nc(N)nc3c2ncn3C2OC(CO)C(O)C2O)cc1 (centres undefined) | -9.6% (inactive) | -17.9% (inactive) | -13.2% (inactive) | -7% (inactive) | 2.05% (inactive) | -11.5% (inactive)
34 | O=C1c2cccc3cccc(c23)C(=O)N1CCCN(CCO)CCO | -1.25% (inactive) | 4.25% (inactive) | -4.35% (inactive) | 7.95% (inactive) | -7.6% (inactive) | 14.2% (inactive)
35 | O=C(Nc1ccc(Cl)cc1)OCCSc1nc2ccccc2s1 | -6.05% (inactive) | -30.1% (inactive) | 21.5% (inactive) | 9.35% (inactive) | 4.55% (inactive) | -3.9% (inactive)
36 | CCCC(=O)OCC1OC(n2ccc(N)nc2=O)C(OC(=O)CCC)C1OC(=O)CCC (centres undefined) | 18.6% (inactive) | -22.4% (inactive) | 36.3% (inactive) | 17.8% (inactive) | 10.6% (inactive) | 8.2% (inactive)
37 | COC(=O)N/N=C(\C)CC(=O)Nc1ccc(Cl)cc1 | -22.9% (inactive) | -32.6% (inactive) | -28.2% (inactive) | -5.95% (inactive) | -27.2% (inactive) | -43.7% (inactive)
38 | CCCNC(=S)/N=C/c1c(O)c2ccccc2[nH]c1=O | -40% (inactive) | -44.6% (inactive) | -11.7% (inactive) | 12.3% (inactive) | 6.8% (inactive) | -13.6% (inactive)
39 | CCCCCCCCCCCCC/C=C/CC(CC(=O)Nc1ccc(-n2c(=O)cc(C)n2C)cc1)C(=O)O (centres undefined) | 3.75% (inactive) | -24.1% (inactive) | 13.1% (inactive) | 21.2% (inactive) | 20.6% (inactive) | 5.65% (inactive)
